Inhibition data for 28 compounds are collected here from ChEMBL document CHEMBL1157539, “Thousands of chemical starting points for antimalarial lead identification” (Nature, 2010).

Holding throughout (type): functional
Assay [1] has as its system Plasmodium falciparum. Put plainly: GSK_TCMDC: Inhibition of Plasmodium falciparum 3D7 in whole red blood cells, using parasite LDH activity as an index of growth. Test compounds present at 2uM.
The subject of assay [2] is Plasmodium falciparum. Description: GSK_TCMDC: Inhibition of Plasmodium falciparum Dd2 in whole red blood cells, using parasite LDH activity as an index of growth. Test compounds present at 2uM.
The next assay has as its system HepG2. Description: GSK_TCMDC: Percent inhibition of human HepG2 cell line. Test compounds present at 10uM.

Regarding `CNCc1ccc(-c2cccc(CNCc3ccc(-c4ccccc4)cc3)c2)c(C(=O)OC)c1.O=C(O)C(F)(F)F`, the Inhibition (usually the drop in the measured response relative to a control, in per cent) stood at 92% in the assay with Plasmodium falciparum [1], 19% in the assay with Plasmodium falciparum [2] and 25% with HepG2.
The like results for `CN1CCN(c2ccnc3cc4c(cc23)N(C(=O)Nc2ccc3c(c2)CCCC3=O)CC4)CC1.Cl` were, in that order, 100%, 64% and 5%.
Take `Cc1cccc2nc(-c3cccc(-c4cccc(NC(=O)c5ccc(C(N)=O)cc5)c4)c3)[nH]c12`: the Inhibition in the assay on Plasmodium falciparum [1] was determined as 100%; with Plasmodium falciparum [2], 34%; in the assay on HepG2 it was 25%.
For `O=S(=O)(Nc1cccc(CCN2CCC(N3CCCCC3)CC2)c1)c1cccc2ccccc12`, the Inhibition in the assay with Plasmodium falciparum [1] is 99%; in the assay with Plasmodium falciparum [2], 63%; in the assay with HepG2, 23%.
The like results for `O=C(O)C(F)(F)F.OC1CCCN(Cc2ccc(-c3cccc(-c4nc5ccccc5[nH]4)c3)cc2)C1` (centres undefined) were, in that order, 86%, 0% and 14%.
`CC(C)(C)c1ccccc1OC(=O)c1ccccc1`: the figures for the Inhibition in the assay on Plasmodium falciparum [1], in the assay on Plasmodium falciparum [2] and in the assay with HepG2 were 95%, 2% and 0%, respectively.
The like results for `CC(C)(C)OC(=O)NCc1ccc(Nc2nnc(-c3cccc(C(=O)NCc4cc(C(F)(F)F)cc(C(F)(F)F)c4)c3)o2)cc1` were, in that order, 90%, 13% and 4%.
The like results for `O=C(O)C(F)(F)F.c1ccc(CNCc2cccc(-c3ccc(-c4nc5ccccc5[nH]4)s3)c2)cc1` were, in that order, 95%, 63% and 8%.
With `O=C(Nc1ccnc(N2CCCN(Cc3cccc(O)c3)CC2)c1)c1ccc(F)cc1.O=C(O)C(F)(F)F`, the Inhibition in the assay with Plasmodium falciparum [1] was determined as 90%; in the assay on Plasmodium falciparum [2], 3%; with HepG2, 12%.
Take `CCN(CC)CCCC(C)Nc1c2ccccc2nc2ccc3ccccc3c12.Cl` (centres undefined): the Inhibition is listed as 100% with Plasmodium falciparum [1], 89% in the assay with Plasmodium falciparum [2] and 24% in the assay on HepG2.
Consider `O=c1c2ccc(F)cc2sn1-c1ccc(Cl)cc1`, for which the figures for the Inhibition in the assay with Plasmodium falciparum [1], with Plasmodium falciparum [2] and in the assay on HepG2 were 98%, 11% and 8%, respectively.
The like results for `CCc1ccc(C2CCN(CCCCNC(=O)c3ccc(NC(=O)c4ccc(Cl)cc4)cc3)CC2)cc1` were, in that order, 100%, 63% and 15%.
In the case of `Cc1ccc(Cn2cnc3cc(C(=O)Nc4ccc(-c5cccc(CN(C)C)c5)cc4)ccc3c2=O)o1`, the Inhibition amounted to 99% in the assay with Plasmodium falciparum [1], 39% in the assay with Plasmodium falciparum [2] and 22% in the assay with HepG2.
For `Cl.Fc1cc(Cl)ccc1Nc1ccnc2cc(-c3ccc(CN4CCNCC4)o3)ccc12`, the Inhibition with Plasmodium falciparum [1] amounted to 100%; in the assay with Plasmodium falciparum [2], 99%; with HepG2, 16%.
With `Cc1ccc(C(=O)Cn2nc(-c3ccc(C)c(S(=O)(=O)N4CCCCC4)c3)ccc2=O)cc1`, the results for the Inhibition in the assay on Plasmodium falciparum [1], in the assay on Plasmodium falciparum [2] and in the assay on HepG2 were 99%, 76% and 6%, respectively.
Take `CSC1=NC(=Nc2ccccc2C)C2(CCC(C(C)(C)C)CC2)N1c1ccccc1Cl.I` (centres undefined): the Inhibition with Plasmodium falciparum [1] was 96%; with Plasmodium falciparum [2], 89%; in the assay on HepG2, 3%.
`Cl.FC(F)(F)c1ccc(COc2cc(Cl)ccc2Cn2ccnc2)cc1`: the Inhibition with Plasmodium falciparum [1] came to 95%; in the assay with Plasmodium falciparum [2], 0%; in the assay with HepG2 it was 13%.
With `CCNc1cc(C(=O)N[C@@H](Cc2ccccc2Cl)[C@H](O)CNC(C)CCCC(C)C)cc(N2CCCCS2(=O)=O)c1.Cl` (some centres undefined), the results for the Inhibition in the assay on Plasmodium falciparum [1], in the assay with Plasmodium falciparum [2] and in the assay with HepG2 were 97%, 62% and 12%, respectively.
Regarding `Cl.N#Cc1ccc2c(c1)CCN(CCC1CCC(NC(=O)c3cc4cccc(Cl)c4[nH]3)CC1)CC2` (centres undefined), the values for the Inhibition in the assay on Plasmodium falciparum [1], in the assay on Plasmodium falciparum [2] and in the assay with HepG2 were 99%, 78% and 34%, respectively.
Regarding `CCN(CC)CCN(Cc1ccc(-c2ccc(C(F)(F)F)cc2)cc1)C(=O)Cn1c(CCc2cc(F)c(F)cc2F)nc(=O)c2ccccc21.O=C(O)C(O)C(O)C(=O)O`, the Inhibition is 99% in the assay on Plasmodium falciparum [1], 50% in the assay with Plasmodium falciparum [2] and 39% with HepG2.
For `N=C(N)NCCN(Cc1ccccc1)c1ccc(Cl)cc1`, the Inhibition with Plasmodium falciparum [1] is reported as 100%; with Plasmodium falciparum [2], 99%; in the assay on HepG2, 0%.
Turning to `O=C(Nc1ccccc1)N(Cc1cccc(-c2cccc(CNCCc3ccccc3)c2)c1)C1CCN(Cc2ccccc2)CC1.O=C(O)C(F)(F)F`, the values for the Inhibition in the assay on Plasmodium falciparum [1], with Plasmodium falciparum [2] and in the assay with HepG2 were 100%, 87% and 100%, respectively.
Regarding `C=CCc1ccccc1OCC(O)CN(C1CCCCC1)C1CCCCC1.Cl` (centres undefined), the Inhibition with Plasmodium falciparum [1] is 93%; in the assay with Plasmodium falciparum [2] it was 84%; in the assay on HepG2, 50%.
Turning to `COCCCNC(=O)[C@H]1CNCCN1C(=O)c1ccccc1.O=C(O)C(F)(F)F`, the Inhibition in the assay with Plasmodium falciparum [1] is 97%; with Plasmodium falciparum [2] it was 95%; with HepG2, 53%.
Regarding `O=C(/C=C/c1ccc(F)c(Br)c1)NCCCCCN1CCC(c2c[nH]c3ccccc23)CC1`, the Inhibition was determined as 92% in the assay with Plasmodium falciparum [1], 10% with Plasmodium falciparum [2] and 39% in the assay on HepG2.
For the compound `CCn1c2ccccc2c2cc(C=NN=c3cc(C)[nH]c4ccccc34)ccc21`, the Inhibition with Plasmodium falciparum [1] was determined as 100%; with Plasmodium falciparum [2], 97%; in the assay on HepG2 it was 19%.
Take `COC(=O)CCCOc1cc(Cc2cnc(N)nc2N)cc(OC)c1OC`: the results for the Inhibition with Plasmodium falciparum [1], in the assay on Plasmodium falciparum [2] and in the assay with HepG2 were 95%, 0% and 12%, respectively.
`Cc1cc(=NN=Cc2cccc(Cl)c2)c2cc(F)ccc2[nH]1`: the figures for the Inhibition in the assay on Plasmodium falciparum [1], with Plasmodium falciparum [2] and with HepG2 were 100%, 100% and 1%, respectively.
